# An excerpt weighted towards active compounds, which were near 12% of everything screened.
# JMJD2A Tudor: inhibitors of human JMJD2A Tudor domain. AID 504339. Potency, µM (titrated, usually from 114 µM), inactives show top-dose activity change, negative = inhibition, actives largely listed as inhibitors. 4.4% of 390,000 active. AlphaScreen JMJD2A-Tudor / H3K4me3 peptide binding; also: % is scaled to controls: 0 for no effect and ±100 for the full control effect; nearly all actives have a fitted effect of over 50% in size
# BAZ2B block: blocks human BAZ2B; Potency, µM (highest dose often 114 µM), for the others: top-dose activity change, negative = inhibition, actives largely listed as inhibitors; AlphaScreen BAZ2B-H3K14Ac peptide displacement; 4.4% of 360,000 active; also: % is scaled to controls: 0 for no effect and ±100 for the full control effect; nearly all actives have a fitted effect of over 60% in size
#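 AlphaScreen displacement: compounds (up to 110uM) incubated 30 min at room temperature with a preformed 50 nM BAZ2B/50 nM biotinylated H3K14Ac peptide complex in PBS pH 7.4 with Tween-20. Donor and acceptor beads at 10 ug/mL final added, 20 min light-protected before reading.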
# HP1b chromo inh: inhibitors of HP1-beta chromodomain binding to methylated histone tails; P83916; AlphaScreen HP1-beta / biotin-H3K9me3 peptide binding; Potency, µM (series often up to 114 µM), inactives show at the top dose activity change, negative = inhibition, most hits filed as inhibitors; 0.56% of 390,000 active; AID 540317; also: nearly all actives have a fitted effect of over 70% in size
# Target sequence (P83916 whole entry, looked up): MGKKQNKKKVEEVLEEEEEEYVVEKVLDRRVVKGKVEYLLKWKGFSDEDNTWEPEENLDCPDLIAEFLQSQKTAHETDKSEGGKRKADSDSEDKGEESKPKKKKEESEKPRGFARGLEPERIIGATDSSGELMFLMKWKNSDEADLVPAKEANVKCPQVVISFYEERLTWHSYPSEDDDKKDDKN
#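 HP1-beta protein (50 nM final) preincubated 30 min at room temperature with biotinylated H3(1-18)K9me3 peptide (50 nM) in PBS pH 7.4, 0.01% Tween-20, then compound added for 30 min. AlphaScreen streptavidin donor/nickel chelate acceptor beads (10 ug/mL final), 30 min dark, luminescence read.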
# G9a inh: blocks human histone lysine methyltransferase G9a. Q96KQ7. G9a H3K9 monomethylation, AlphaScreen, 2 h. Potency, µM (series often up to 102 µM), for inactives: at the top dose activity, negative = inhibition, most hits filed as inhibitors. 8.8% of 350,000 active. AID 504332; also: % is scaled to controls: 0 for no effect and ±100 for the full control effect; nearly all actives have a fitted effect of over 75% in size
# Target sequence (Q96KQ7 913-1193 limits assumed): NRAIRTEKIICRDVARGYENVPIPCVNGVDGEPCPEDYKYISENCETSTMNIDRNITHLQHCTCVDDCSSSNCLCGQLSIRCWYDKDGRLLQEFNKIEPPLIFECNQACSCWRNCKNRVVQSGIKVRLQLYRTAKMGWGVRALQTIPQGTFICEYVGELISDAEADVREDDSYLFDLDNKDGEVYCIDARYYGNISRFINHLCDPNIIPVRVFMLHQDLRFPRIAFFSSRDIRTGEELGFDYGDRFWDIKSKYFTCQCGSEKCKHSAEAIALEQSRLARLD
#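 Quantitative HTS format: methyltransferase activity on a biotin-tagged H3K9 peptide is measured by AlphaScreen, using a rabbit anti-monomethyl-H3K9 antibody with streptavidin donor and anti-IgG acceptor beads. Final levels are 20 nM enzyme, 500 nM peptide, 20 uM SAM; 2 h RT.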
# Sfp PPTase inh: inhibitors of Bacillus subtilis Sfp phosphopantetheinyl transferase. Q9F4F7. Biochemical Sfp PPTase activity, qHTS. Potency, µM, for inactives: largest response in the series, negative = inhibition, usual class: inhibitors. 3.5% of 310,000 active. AID 1490;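 also: the enzyme is Sfp with the accession as filed and its product quenches rhodamine fluorescence; 0% = enzyme reaction without inhibitor and -100% = no enzyme wells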
#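 Sfp 15 nM + cpd, 15 min RT; start w/ rhodamine-CoA 5 uM, BHQ-2-YbbR 12.5 uM (final); 50 mM Hepes pH 7.6, 10 mM MgCl2, 0.01% NP-40, 0.01% BSA; read 525/598 nm at 0 and 30 min.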
# PLK1 PBD block: inhibitors of human PLK1 polo-box domain binding. P53350. Plk1 PBD binding of FITC phosphopeptide, fluorescence polarization. Potency, µM, for the others: max response, negative = inhibition, most hits filed as inhibitors. 2.8% of 360,000 active. AID 720504; also: series mostly up to about 57 µM; % is scaled to controls: 0 for no effect and ±100 for the full control effect; nearly all actives have a fitted effect of over 65% in size
# An asterisk follows results filed as active; ? = inconclusive; · = no result shown; ! = not confirmed by another sample; [ ] = remark or other dose. Calls follow the shape of the dose curve; as a rule, active = well fitted curve in the direction sought with a large enough effect; inconclusive = small, poorly fitted or top-dose-only effect, or another doubt; inactive = no such curve, though single readings can be large; an effect the other way counts as inactive or inconclusive. Potency is read from the fitted curve at half-maximal effect.
SMILES,JMJD2A Tudor,BAZ2B block,HP1b chromo inh,G9a inh,Sfp PPTase inh,PLK1 PBD block
COCCCN(C(=O)c1cc(-c2ccco2)nc2ccccc12)c1c(N)n(Cc2ccccc2)c(=O)[nH]c1=O,?,?,-12%,45µM*,·,-19%
COc1ccc(N2C(=O)C3C(C2=O)C3(c2ccccc2)c2ccccc2)cc1 (stereo not given),-14%,-5%,23%,10%,2%,1%
CC1CCCC/C1=N\NC(=S)NCCc1ccccc1 (stereo not given),?,?,-3%,?,12%,-10%
COc1cc2ncnc(Nc3cccc(Cl)c3)c2cc1OC,·,-17%,·,-12%[59 µM],56µM*!,·
O=C(CCc1nnc2ccc(N3CCC4(CC3)OCCO4)nn12)NCc1ccccc1Cl,7%,-7%[57.1 µM],29%,7%,-3%,-3%
O=C(Nc1nnc(C2CC2)s1)c1ccco1,-11%[11.4 µM],-5%,20%,-28%,-2%,-16%
CCn1c(SCc2nc3ccccc3s2)nnc1-c1ccccc1,-10%,-5%,38%,?,19%,-9%
O=Cc1cccn1-c1cccc([N+](=O)[O-])c1,-23%,0%,?,·,?,?
Cc1cc(C(=O)CN2C(=O)NC(CC(C)C)C2=O)c(C)n1-c1ccccc1F (stereo not given),-10%[57.1 µM],?,38%,50µM*,3%,-1%
O=C(Nc1ccc(C(=O)O)cc1)/C(=C\c1ccco1)NC(=O)c1ccc(Br)cc1,·,·,·,·,·,-3%
CCN(CC)C(=O)Cn1cc(S(=O)(=O)CC(=O)Nc2cccc(NC(C)=O)c2)c2ccccc21,·,·,·,·,·,-11%
COc1ccc(C(CC(=O)Nc2ccc(Br)cn2)N2Cc3ccccc3C2=O)cc1 (stereo not given),-1%,-11%,18%,-14%[59 µM],·,·
Cc1cccc(OCC(=O)NC2CCCC2)c1,3%,-11%,21%,6%,-3%,-7%
CC1=C(C(=O)N2CCN(c3cccc(Cl)c3)CC2)C2(CCCCC2)OC1=O,-29%,-15%,-11%,-24%[59 µM],·,·
Cc1ccc(C)c(OCCC(=O)Nc2ccc(S(=O)(=O)N3CCCC3)cc2)c1,-20%,-18%,25%,14%[2.33 µM],·,-18%
CCN1c2ccccc2-c2nc(SCC(=O)Nc3cccc(C(F)(F)F)c3)ncc2S1(=O)=O,-14%,2%,-13%,-3%[59 µM],·,·
Cn1c(CCC(=O)O)nc2cc(S(=O)(=O)N3CCCC3)ccc21,-14%,·,4%[57 µM],·,·,8%
CN(C)CCCN(C(=O)CCOc1ccccc1)c1nc2c(F)cccc2s1,-32%,·,23%,22µM*,50µM*,?
COc1cc(C)cc(C(=O)O)c1C1=C(O)c2cccc(O)c2C(=O)C1=O,79µM*,56µM*,-24%,?,-6%,?
COc1ccc(C(C#N)N2CCCCCC2)cc1OC (stereo not given),-1%,-4%,43%,-8%,2%,-6%
O=C(C1=C[C@@H](c2csc3ccccc23)C[C@@H](OCCCCO)O1)N1CCN(Cc2ccc3c(c2)OCO3)CC1,?,?,-7%,?,1%,3%
O=[N+]([O-])c1cccc(S(=O)(=O)Nc2cccc(-c3ccc(N4CCOCC4)nn3)c2)c1,-16%,-9%,11%,10µM*,·,-8%
COc1ccc(O)c(/C=N/n2c(-c3ccco3)csc2=Nc2cccnc2)c1,-6%[57.1 µM],?,1%,20%[59 µM],1%,-13%
COc1cccc(N2CCN(CC(=O)N3CCN(S(=O)(=O)c4ccc(Cl)cc4)CC3)CC2)c1,-28%,-27%,22%,?,·,-1%
O=C(O)c1ccc(NCc2nc3ccccc3n2Cc2ccccc2)cc1,-9%,50µM*,39%,1%,18%,-3%
SMILES,JMJD2A Tudor,BAZ2B block,HP1b chromo inh,G9a inh,Sfp PPTase inh,PLK1 PBD block
CCOc1ccc(NC(c2ccc(Cl)cc2)c2nnc(-c3cccc(F)c3)o2)cc1 (stereo not given),-16%,-34%,31%,-35%[59 µM],·,·
Cc1ccn2c(Nc3ccc4c(c3)OCO4)c(-c3ccc(C)o3)nc2c1,?,-35%,18%,16µM*,·,·
CCOc1cc(C2C(C(=O)c3ccco3)=C(O)C(=O)N2CC2CCCO2)ccc1O (stereo not given),-16%,-20%,0%,45µM*,4%,1%
COC(=O)c1ccc(NC(=O)c2ccc[n+]([O-])c2)cc1,0%,7%,22%,-22%,22%,0%
CC(=O)C(Sc1ccc2nnc(-c3cccnc3)n2n1)C(C)=O,-14%,·,57%,71µM*,-13%,-24%
Cc1ccc(-c2ccnc3nc(-n4cccc4)nn23)o1,-30%[11.4 µM],-21%,?,-11%,-2%,4.7µM*
Cc1nn(-c2ccc(N3CCCC3)nn2)c(C)c1CCC(=O)Nc1ccc(F)c(Cl)c1,?,-27%,42%,-3%[59 µM],·,·
O=[N+]([O-])c1ccc(/C=N/n2c(CO)nc3ccccc32)s1,-26%,-8%,5%,-7%[59 µM],12%,-9%
NC1=NC(=O)/C(=C/c2cccc(F)c2)S1,-10%,2%,14%,4%,-4%,-8%
Cc1ccc(-c2cn(-c3ccccc3)c(SCC(N)=O)n2)cc1C,?,50µM*,-22%,?,-18%,-4%
Cc1ccc(-c2nn(-c3cc(Cl)ccc3[N+](=O)[O-])c(=O)c3ccccc23)cc1C,?,45µM*,?,-5%[0.501 µM],-16%,0%
Cc1cccc(NCc2ccc(O)c3ncccc23)c1C,?,56µM*,-4%,0.4µM*,27%,6µM*
Cc1sc2nc(CSCC(=O)Nc3ccccc3C#N)[nH]c(=O)c2c1C,-17%,7%,-6%,?,79µM*,?
CCOC(=O)C1=C(CC)Nc2ccccc2N/C1=N\S(=O)(=O)c1cc(Br)ccc1Br,?,?,-13%,1%[59 µM],11%,21µM*
COc1ccccc1NC(=O)Nc1nc(CC(=O)Nc2cccc(F)c2)cs1,-34%,-35%,3%,40µM*,·,-3%
Cc1noc(C)c1-c1nccc(Nc2ccc(F)cc2)n1,·,·,·,2%[0.501 µM],-9%,·
COC(=O)c1nnc(C(=O)NCc2ccccc2)c2[nH]c3ccc(OC)cc3c12,·,·,·,·,10%,·
NNc1ccc(Cl)c(C(=O)O)c1,-1%[11.4 µM],-37%,39%,1.3µM*,-7%,30µM*
COc1ccc(NC(=O)c2cccc(C(=O)Nc3ccc(OC)cc3)n2)cc1,·,-19%,·,71µM*,?,·
COc1ccc(C(c2nnnn2Cc2ccc(F)cc2)N2CCN(c3ccc(OC)cc3)CC2)cc1 (stereo not given),?,?,?,32µM*,?,-1%
COC(=O)CN(C(=S)Nc1ccc(F)cc1)C1CC(=O)N(c2ccc(OC)cc2)C1=O (stereo not given),-26%,4%,1%,40µM*,31%,-17%
COc1cc(/C=C/C(=O)C2C(=O)C=C(C)OC2=O)cc(OC)c1O (stereo not given),-31%,56µM*,-2%,50µM*,-26%,35%
Cc1ccccc1C(=O)Nc1nc(=S)ss1,?,2%,-42%,13µM*,22µM*,11µM*

# Screening results deposited in PubChem BioAssay by National Center for Advancing Translational Sciences (NCATS).
